In PubChem BioAssay (NCATS) one finds activation, outcome and Potency data, which are given here for 24 molecules.

The target in experiment [1] is Androgen receptor (Homo sapiens) (UniProt P10275). Nature of the experiment: qHTS assay for small molecule agonists of androgen receptor signaling (AID 588515; active = well fitted curve in the direction sought with a large enough effect in the signal ratio, with a control signal flat; the % refers to the signal ratio; also: % is scaled to controls: 0 for no effect and ±100 for the full control effect). The following applies: AR-UAS-bla HEK293, beta-lactamase ratio, agonist 16 h; activation: active compounds read high. The essentials: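 EC50 and efficacy came from Hill fits of titrations (up to 92 uM) normalized to 30 nM R1881 as 100% and DMSO as 0%. Compound exposure was 16 h at 37 C on AR-UAS-bla HEK293 cells, with a 405/460/530 nm CCF4 fluorescence read.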
Chain of Androgen receptor (Homo sapiens) (P10275 whole entry, looked up): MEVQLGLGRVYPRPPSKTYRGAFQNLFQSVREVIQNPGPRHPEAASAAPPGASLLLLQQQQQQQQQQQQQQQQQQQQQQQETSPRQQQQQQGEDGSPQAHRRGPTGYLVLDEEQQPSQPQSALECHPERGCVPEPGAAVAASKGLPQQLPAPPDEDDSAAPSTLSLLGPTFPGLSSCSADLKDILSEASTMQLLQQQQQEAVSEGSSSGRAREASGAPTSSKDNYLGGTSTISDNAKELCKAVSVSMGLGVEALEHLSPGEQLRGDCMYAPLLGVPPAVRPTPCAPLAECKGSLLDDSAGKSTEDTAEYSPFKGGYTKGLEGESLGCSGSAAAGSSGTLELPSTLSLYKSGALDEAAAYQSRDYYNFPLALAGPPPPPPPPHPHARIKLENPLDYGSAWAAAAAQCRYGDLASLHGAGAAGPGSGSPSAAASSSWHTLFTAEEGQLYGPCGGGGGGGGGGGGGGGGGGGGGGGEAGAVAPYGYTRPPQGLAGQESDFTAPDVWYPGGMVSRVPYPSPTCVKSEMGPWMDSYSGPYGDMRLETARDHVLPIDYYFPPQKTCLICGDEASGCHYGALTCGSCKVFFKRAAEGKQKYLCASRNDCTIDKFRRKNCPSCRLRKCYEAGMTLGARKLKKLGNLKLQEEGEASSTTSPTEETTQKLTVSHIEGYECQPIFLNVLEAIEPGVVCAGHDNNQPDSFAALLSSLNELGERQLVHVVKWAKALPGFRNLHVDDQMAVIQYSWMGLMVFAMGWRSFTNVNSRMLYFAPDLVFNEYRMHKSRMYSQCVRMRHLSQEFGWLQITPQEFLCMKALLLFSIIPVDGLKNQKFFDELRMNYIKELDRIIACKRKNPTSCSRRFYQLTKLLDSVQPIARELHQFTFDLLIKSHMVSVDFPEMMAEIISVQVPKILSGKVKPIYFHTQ
Background: qHTS replaces the single test concentration by a dilution series.

Experiment [2] shares this target. Nature of the experiment: qHTS assay for small molecule antagonists of androgen receptor signaling (AID 588516; active = well fitted curve in the direction sought with a large enough effect in the signal ratio, with a control signal flat, not every such curve was filed as active; the % refers to the signal ratio; also: % is scaled to controls: 0 for no effect and ±100 for the full control effect). The essentials: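 AR-UAS-bla GripTite HEK 293 cells (2000/well) treated with compound titrations plus 10 nM R1881 for 16 h at 37C. Beta-lactamase read by CCF4 FRET (460/530 nm); IC50 from Hill fits, normalized to R1881 and DMSO control wells.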
Experiment [3] concerns the target Bile acid receptor (Homo sapiens) (UniProt Q96RI1). Nature of the experiment: qHTS assay for small molecule antagonists of farnesoid X receptor signaling (AID 588526). Also: % is scaled to controls: 0 for no effect and ±100 for the full control effect. The method, boiled down:
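Beta-lactamase reporter antagonist mode: HEK293T FXR-UAS-bla cells, titrated compound, CDCA stimulation, 16 h 37 C, CCF4 dye 2 h RT. Data normalized to CDCA 50 uM and DMSO; Hill-fit IC50.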

In experiment [4] the target is Glucocorticoid receptor (Homo sapiens) (UniProt P04150). Nature of the experiment: qHTS assay for small molecule antagonists of glucocorticoid receptor signaling (AID 588533; active = well fitted inhibition curve with a large enough effect in the signal ratio, with a control signal flat, not every such curve was filed as active; the % refers to the signal ratio;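 also: cells stimulated with 2 nM dexamethasone as agonist; % is scaled to controls: 0 for no effect and ±100 for the full control effect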). The essentials: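 Antagonist-mode qHTS: compound titrations added to GRE-bla HeLa cells, then dexamethasone 2 nM final; 18 h, 37 C. CCF4 FRET fluorescence normalized to dexamethasone and DMSO; IC50 from Hill fit.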
Chain of Glucocorticoid receptor (Homo sapiens) (P04150 whole entry, looked up): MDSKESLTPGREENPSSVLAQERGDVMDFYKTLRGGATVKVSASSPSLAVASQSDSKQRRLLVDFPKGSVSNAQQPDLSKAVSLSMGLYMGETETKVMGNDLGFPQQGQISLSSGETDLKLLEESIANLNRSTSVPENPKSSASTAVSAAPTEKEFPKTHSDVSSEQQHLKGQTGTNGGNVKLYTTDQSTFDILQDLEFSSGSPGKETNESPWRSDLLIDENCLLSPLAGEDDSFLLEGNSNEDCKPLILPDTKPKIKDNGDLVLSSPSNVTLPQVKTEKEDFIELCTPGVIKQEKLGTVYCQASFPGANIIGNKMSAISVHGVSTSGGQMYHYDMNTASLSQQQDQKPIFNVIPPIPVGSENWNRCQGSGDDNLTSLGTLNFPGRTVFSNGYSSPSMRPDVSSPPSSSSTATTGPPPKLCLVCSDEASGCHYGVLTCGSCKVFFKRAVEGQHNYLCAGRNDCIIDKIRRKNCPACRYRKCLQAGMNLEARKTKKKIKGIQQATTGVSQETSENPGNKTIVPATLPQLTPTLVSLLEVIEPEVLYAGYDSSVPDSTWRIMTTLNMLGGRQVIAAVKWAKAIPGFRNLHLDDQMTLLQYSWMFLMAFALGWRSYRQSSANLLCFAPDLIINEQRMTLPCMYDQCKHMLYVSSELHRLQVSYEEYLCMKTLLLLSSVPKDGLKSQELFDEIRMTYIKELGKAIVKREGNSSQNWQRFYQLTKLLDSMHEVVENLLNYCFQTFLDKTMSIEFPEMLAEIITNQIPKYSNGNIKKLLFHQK

For experiment [5], the target named is Peroxisome proliferator-activated receptor gamma (Homo sapiens) (UniProt P37231). The experiment in a line: qHTS assay for small molecule antagonists of peroxisome proliferator-activated receptor gamma signaling (AID 588537; active = well fitted inhibition curve with a large enough effect in the signal ratio, with a control signal flat, not every such curve was filed as active; the % refers to the signal ratio;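 also: reporter cells co-stimulated with 50 nM rosiglitazone agonist during compound treatment; % of control where 0% means no effect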). The method, boiled down: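 Antagonist mode, beta-lactamase reporter in HEK293; charcoal/dextran FBS 1%; 3000 cells/well, 37 C 6-6.5 h; cpd titration + rosiglitazone 50 nM final, 16 h 37 C; CCF4, 2 h RT; 460/530 nm; Hill fit → IC50, efficacy.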
Chain of Peroxisome proliferator-activated receptor gamma (Homo sapiens) (P37231 whole entry, looked up): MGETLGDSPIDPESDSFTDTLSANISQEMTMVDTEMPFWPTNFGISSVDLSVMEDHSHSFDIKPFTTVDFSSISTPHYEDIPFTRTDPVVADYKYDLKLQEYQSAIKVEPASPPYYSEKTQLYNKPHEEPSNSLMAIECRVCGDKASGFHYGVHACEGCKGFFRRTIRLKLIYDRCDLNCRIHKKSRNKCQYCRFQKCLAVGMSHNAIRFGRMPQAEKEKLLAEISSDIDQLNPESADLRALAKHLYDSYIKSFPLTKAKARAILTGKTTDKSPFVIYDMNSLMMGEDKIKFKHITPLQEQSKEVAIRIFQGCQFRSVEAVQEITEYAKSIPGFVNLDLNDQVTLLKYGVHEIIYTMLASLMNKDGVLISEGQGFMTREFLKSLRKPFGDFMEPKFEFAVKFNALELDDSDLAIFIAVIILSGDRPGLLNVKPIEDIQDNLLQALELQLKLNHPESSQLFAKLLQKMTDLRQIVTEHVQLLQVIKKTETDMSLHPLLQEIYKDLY

Experiment [6] deals with Vitamin D3 receptor (Homo sapiens) (UniProt P11473). Nature of the experiment: qHTS assay for small molecule agonists of vitamin D receptor signaling (AID 588543).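 Also: 0% = DMSO basal and 100% = reference agonist control.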 The method, boiled down:
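VDR-UAS-bla HEK293T cells, 2000/well, 2% charcoal-stripped FBS; compound titration 16 h at 37 C; CCF4 beta-lactamase ratio read. Normalized to 50 nM 1-alpha,25-dihydroxyvitamin D3 (100%) and DMSO; Hill fit gives EC50, efficacy.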

For experiment [7], the target named is Retinoic acid receptor RXR-alpha (Homo sapiens) (UniProt P19793). Nature of the experiment: qHTS assay for small molecule agonists of retinoid X receptor alpha signaling (AID 588544).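 Also: 0% = DMSO basal wells and 100% = reference agonist.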
Chain of Retinoic acid receptor RXR-alpha (Homo sapiens) (P19793 whole entry, looked up): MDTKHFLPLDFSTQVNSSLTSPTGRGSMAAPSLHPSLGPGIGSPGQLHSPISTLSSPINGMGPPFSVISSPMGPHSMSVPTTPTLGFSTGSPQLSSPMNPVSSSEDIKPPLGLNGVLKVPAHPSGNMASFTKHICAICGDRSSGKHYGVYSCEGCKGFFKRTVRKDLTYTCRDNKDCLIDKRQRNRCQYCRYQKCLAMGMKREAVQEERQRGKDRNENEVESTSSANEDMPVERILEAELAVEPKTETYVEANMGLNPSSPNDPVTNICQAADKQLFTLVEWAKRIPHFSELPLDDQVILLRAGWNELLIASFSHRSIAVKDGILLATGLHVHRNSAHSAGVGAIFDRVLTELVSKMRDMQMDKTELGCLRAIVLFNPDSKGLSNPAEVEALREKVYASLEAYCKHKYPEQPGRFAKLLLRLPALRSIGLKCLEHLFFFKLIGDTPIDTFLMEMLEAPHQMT
Experiment [8] can be described thus: qHTS assay for small molecule activators of the nuclear factor-kappa B (NF-kB) signaling pathway (AID 651749; active = well fitted activation curve with a large enough effect in the signal ratio; the % refers to the signal ratio; also: series mostly up to about 77 µM; % of control where 0% means no effect). Conditions: NF-kB-bla ME-180 cells, beta-lactamase FRET ratio, 16 h; activation: active compounds read high. The essentials: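 Readout: beta-lactamase reporter driven by an NF-kB response element, detected fluorescently as loss of FRET. Cells were the ME-180 line, treated 16 hr at 37C with pin-transferred compound.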

Experiment [9] deals with Vitamin D3 receptor (Homo sapiens) (UniProt P11473). The experiment in a line: qHTS assay for small molecule antagonists of vitamin D receptor signaling (AID 588541). The essentials: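 Antagonist-mode beta-lactamase reporter assay: HEK293T VDR-UAS-bla cells were exposed to titrated compound alongside 1-alpha,25-dihydroxyvitamin D3 at 3 nM final for 16 h. Values were normalized to the 50 nM agonist control and DMSO basal, with IC50 and efficacy from Hill equation fits.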
Chain of Vitamin D3 receptor (Homo sapiens) (P11473 whole entry, looked up): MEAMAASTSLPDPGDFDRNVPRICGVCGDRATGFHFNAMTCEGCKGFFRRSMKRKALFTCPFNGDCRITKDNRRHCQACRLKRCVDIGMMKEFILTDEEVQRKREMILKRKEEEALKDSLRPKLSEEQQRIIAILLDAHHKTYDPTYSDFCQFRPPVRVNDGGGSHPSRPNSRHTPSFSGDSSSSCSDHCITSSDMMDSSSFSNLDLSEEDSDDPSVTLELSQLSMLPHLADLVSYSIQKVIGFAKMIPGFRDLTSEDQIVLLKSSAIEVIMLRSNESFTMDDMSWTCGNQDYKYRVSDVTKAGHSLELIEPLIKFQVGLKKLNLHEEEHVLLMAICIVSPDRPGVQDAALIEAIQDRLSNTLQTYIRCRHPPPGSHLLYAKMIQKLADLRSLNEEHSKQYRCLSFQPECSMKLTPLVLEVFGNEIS

Experiment [10] can be described thus: qHTS assay for small molecule agonists of the antioxidant response element (ARE) signaling pathway (AID 651741; active = well fitted activation curve with a large enough effect in the signal ratio; the % refers to the signal ratio; also: potency is read from the fitted curve at half-maximal effect; as to activation: % of control where 0% means no effect). The essentials: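 Quantitative HTS in HepG2 cells stably expressing an ARE-beta-lactamase reporter; 16 h compound exposure at 37 C, followed by 2 h room-temperature incubation with LiveBLAzer B/G FRET substrate and fluorescence measurement.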
Experiment [11] has as its target Cytochrome P450 3A4 (Homo sapiens) (UniProt P08684). The experiment in a line: qHTS Assay for Activators of Cytochrome P450 3A4 (AID 885; active = well fitted curve in the direction sought with a large enough effect; an effect the other way counts as inactive or inconclusive; also: nearly all actives have a fitted effect of over 65% in size). The method, boiled down:
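Human CYP3A4 (20 nM) with Luciferin-PPXE at 25 uM (its KM) in 200 mM KPO4; 10 min compound preincubation, then NADPH regeneration and 60 min reaction at RT. Luciferin read by luminescence; normalized to 57 uM ketoconazole full inhibition.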

Experiment [12] has as its target DNA dC->dU-editing enzyme APOBEC-3G (Homo sapiens) (UniProt Q9HC16). Nature of the experiment: qHTS for inhibitors of Vif-A3G interactions: Validation (AID 588379; active = well fitted curve in the direction sought with a large enough effect; an effect the other way counts as inactive or inconclusive; also: 0% is about no effect). The essentials: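 HeLa cells stably expressing Vif and A3G-eYFP, 700 cells/well, incubated overnight at 37 deg C, then exposed to compound overnight at 37 deg C. Inhibition of Vif-mediated degradation read as increased yellow fluorescence (Ex 488/Em 500-530) by laser-scanning cytometry.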

Unmarked numbers belong to inactive results. Records with an inconclusive call do not appear. Calls of active or inactive are those of the source. Unless noted, calls follow the shape of the full dose curve.

Chain of Cytochrome P450 3A4 (Homo sapiens) (P08684 whole entry, looked up): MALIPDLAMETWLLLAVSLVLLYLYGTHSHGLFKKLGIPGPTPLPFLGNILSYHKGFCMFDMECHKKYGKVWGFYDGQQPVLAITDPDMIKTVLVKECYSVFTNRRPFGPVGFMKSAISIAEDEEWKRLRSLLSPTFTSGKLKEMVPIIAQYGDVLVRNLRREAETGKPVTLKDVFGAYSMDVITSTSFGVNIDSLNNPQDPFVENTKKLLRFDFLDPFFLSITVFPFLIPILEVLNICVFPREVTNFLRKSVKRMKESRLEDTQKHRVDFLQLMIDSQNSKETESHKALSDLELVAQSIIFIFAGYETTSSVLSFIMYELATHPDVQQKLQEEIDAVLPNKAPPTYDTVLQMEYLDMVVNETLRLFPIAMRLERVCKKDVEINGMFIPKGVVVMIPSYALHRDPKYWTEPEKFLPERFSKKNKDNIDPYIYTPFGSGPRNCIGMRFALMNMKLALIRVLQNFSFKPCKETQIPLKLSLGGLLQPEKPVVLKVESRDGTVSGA
Chain of Bile acid receptor (Homo sapiens) (Q96RI1 whole entry, looked up): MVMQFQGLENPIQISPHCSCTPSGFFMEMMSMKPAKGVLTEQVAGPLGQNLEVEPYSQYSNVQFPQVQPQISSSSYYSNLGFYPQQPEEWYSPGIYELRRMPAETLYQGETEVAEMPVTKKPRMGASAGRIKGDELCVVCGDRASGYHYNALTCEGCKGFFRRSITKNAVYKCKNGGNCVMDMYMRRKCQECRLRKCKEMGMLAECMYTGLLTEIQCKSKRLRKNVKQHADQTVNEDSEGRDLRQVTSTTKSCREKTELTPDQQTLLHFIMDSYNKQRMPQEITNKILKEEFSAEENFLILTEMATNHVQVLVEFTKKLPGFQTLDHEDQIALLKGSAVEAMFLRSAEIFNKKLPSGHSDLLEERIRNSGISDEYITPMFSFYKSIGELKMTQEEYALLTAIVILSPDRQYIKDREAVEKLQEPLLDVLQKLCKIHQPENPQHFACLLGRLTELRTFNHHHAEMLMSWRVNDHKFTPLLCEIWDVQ
Chain of DNA dC->dU-editing enzyme APOBEC-3G (Homo sapiens) (Q9HC16 whole entry, looked up): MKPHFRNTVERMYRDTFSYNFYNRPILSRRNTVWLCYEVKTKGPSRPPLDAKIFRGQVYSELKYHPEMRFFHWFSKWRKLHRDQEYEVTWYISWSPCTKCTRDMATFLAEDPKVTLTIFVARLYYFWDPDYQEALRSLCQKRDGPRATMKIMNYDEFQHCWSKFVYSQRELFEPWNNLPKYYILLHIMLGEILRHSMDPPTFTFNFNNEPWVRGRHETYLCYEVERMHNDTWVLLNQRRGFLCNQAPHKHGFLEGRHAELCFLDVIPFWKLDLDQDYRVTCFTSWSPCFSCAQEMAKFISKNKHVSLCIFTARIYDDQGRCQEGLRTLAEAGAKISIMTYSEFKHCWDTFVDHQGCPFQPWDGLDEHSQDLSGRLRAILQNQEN

As to `Cn1c(=O)[nH]c(=O)n(C2CCC(O)CC2)c1=O` (stereo not given), the activation in experiment [1] was 1.63%; in experiment [8], -0.274%. Moreover, the outcome in experiment [2] and in experiment [6] was inactive. Besides, the Potency result in experiment [3], in experiment [4], in [5] and in [7] was “inactive” in each case.
Turning to `CNc1nc(=O)n(C2CCCCC2)c(=O)n1C`, the activation is -4.83% in experiment [1] and -1.72% in [8]. For the same molecule, the molecule was classed as inactive in experiment [2] and in experiment [6]. Also, the Potency entry in experiment [3], in experiment [4], in experiment [5], in experiment [9], in experiment [7] and in [10] was “inactive” each time.
For `CCCCCCCOC(=O)c1ccccc1C(=O)OCCCCCCC`, the figures for the activation in experiment [1] and in [8] were -1.72% and -1.95%, respectively. For the same molecule, the molecule was classed as inactive in experiment [2] and in experiment [6]. Further, the Potency entry in experiment [3], in [4], in [9] and in experiment [7] was “inactive” each time.
For `CCCCCCCCCC(C)=O`, the figures for the activation in [1] and in [8] were -3.13% and 0.316%, respectively. Besides, the outcome in experiment [2] and in experiment [6] was inactive. In addition, the Potency result in experiment [4], in experiment [5], in experiment [9], in experiment [7] and in experiment [10] was “inactive” in each case.
Turning to `C=C1C(=O)O[C@@H]2C3OC3(C)CC/C=C(\C)CC[C@@H]12` (stereo not given in full), the Potency entry in experiment [11] and in experiment [12] was “inactive” each time.
Take `CC(C)Cc1c(C(=O)O)c(C(F)F)nc(C(F)(F)F)c1C1=NCCS1`: the values for the activation in experiment [1] and in experiment [8] were -2.77% and 1.24%, respectively. Further, the call in [2] was inactive. For the same molecule, the Potency entry in experiment [3], in experiment [4], in [5], in [9], in experiment [7] and in experiment [10] was “inactive” each time.
For `COc1cc(/C=C/C(=O)c2cccs2)cc(OC)c1OC`, the Potency result in experiment [11] and in experiment [12] was “inactive” each time.
As for `C=C(C)C(=O)OCCCCCCCCCCCCCCCC`, the activation in experiment [1] is 10.8%; in [8], -3.24%. For the same molecule, the molecule was classed as inactive in experiment [2] and in experiment [6]. For the same molecule, the Potency result in experiment [3], in experiment [4], in experiment [5], in experiment [9], in experiment [7] and in experiment [10] was “inactive” in each case.
As to `O=C1CCCC/C=C/CCCCCCCCCO1`, the activation was 0.71% in experiment [1] and -0.561% in [8]. Moreover, in [2], the call was inactive. In addition, the Potency entry in experiment [3], in experiment [5], in experiment [9], in experiment [7] and in experiment [10] was “inactive” in each case.
For `COC(=O)c1ccccc1S(=O)(=O)NC(=O)Nc1nc(OC(F)F)cc(OC(F)F)n1`, the activation in experiment [1] was -5.06%; in [8], -2.94%. Besides, in experiment [2], the call was inactive. Besides, the Potency result in experiment [3], in experiment [4], in experiment [5], in [9], in experiment [7] and in [10] was “inactive” each time.
In the case of `CC1(C)CC(NCCCCCCNC2CC(C)(C)NC(C)(C)C2)CC(C)(C)N1`, the activation in [1] is 6.67%; in [8], -3.22%. Further, the molecule was classed as inactive in [2] and in [6]. Further, the Potency result in experiment [3], in experiment [4], in [5] and in experiment [7] was “inactive” throughout.
Take `C[C@H]1[C@H](C)CC[C@]2(C(=O)O)CC[C@]3(C)C(=CCC4[C@@]5(C)C[C@@H](O)[C@H](O)[C@@](C)(CO)[C@@H]5CC[C@]43C)[C@H]12` (stereo not given in full): the Potency entry in experiment [11] and in [12] was “inactive” each time.
As for `CC[C@@H]1CN2CCc3cc(OC)c(OC)cc3[C@@H]2C[C@@H]1C[C@H]1NCCc2cc(OC)c(OC)cc21`, the Potency entry in experiment [11] and in [12] was “inactive” throughout.
With `O=C(c1ccc(Cl)cc1)c1ccc(Cl)cc1`, the activation in [1] is 19.9%; in experiment [8] it was 1.57%. The outcome in experiment [2] and in experiment [6] was inactive. For the same molecule, the Potency result in [5] and in [7] was “inactive” throughout.
Turning to `COC(=O)c1cccc(C)c1S(=O)(=O)NC(=O)Nc1nc(OCC(F)(F)F)nc(N(C)C)n1`, in experiment [1], the activation is 3.18%. In addition, the result in experiment [2] and in experiment [6] was inactive. In addition, the Potency entry in [3], in experiment [4], in experiment [5], in experiment [9] and in [10] was “inactive” throughout.
Turning to `O=c1[nH]c(=O)c2[nH]cnc2[nH]1`, the activation was 2.45% in experiment [1] and -1.45% in experiment [8]. For the same molecule, the call in experiment [2] and in [6] was inactive. Moreover, the Potency result in experiment [4], in [5], in experiment [9], in [7] and in experiment [10] was “inactive” throughout.
`Cc1ccc(N=Nc2c(O)ccc3ccccc23)c(C)c1`: the activation in experiment [1] is -2.14%. In addition, the call in experiment [2] and in experiment [6] was inactive. Besides, the Potency entry in experiment [3], in [5] and in [9] was “inactive” in each case. Besides, the Potency in experiment [10] was 7.7 µM (active).
For `CS/C(=N\O)C(=O)N(C)C`, the activation in experiment [1] is 11.7%; in experiment [8], -2.88%. Further, the result in experiment [2] and in [6] was inactive. Besides, the Potency result in [3], in [4], in [5], in [7] and in experiment [10] was “inactive” throughout.
For `O=C(O)[C@H]1[C@H]2C[C@H]3c4[nH]c5ccccc5c4CCN3C[C@@H]2CC[C@@H]1O`, the Potency result in experiment [11] and in [12] was “inactive” in each case.
On to `CCCCCCCCCc1ccccc1`, for which the activation was 1.05% in experiment [1] and -0.21% in experiment [8]. The molecule was called inactive in [2]. Besides, the Potency result in experiment [3], in [4], in experiment [5] and in [9] was “inactive” each time.
`CCc1cccc(C)c1N(C(=O)CS(=O)(=O)O)[C@@H](C)COC`: the figures for the activation in experiment [1] and in [8] were -2.5% and -2.32%, respectively. Moreover, the call in experiment [2] and in experiment [6] was inactive. For the same molecule, the Potency result in experiment [3], in experiment [4], in experiment [9] and in experiment [10] was “inactive” throughout.
As for `CC(C)c1ccc2cc(C(C)C)ccc2c1`, the activation was -3.98% in [1] and -0.342% in experiment [8]. The molecule was called inactive in experiment [2]. Moreover, the Potency entry in [5] and in experiment [9] was “inactive” each time.
`COc1ccc(-c2coc3ccc(OC4OC(COC(C)=O)C(OC(C)=O)C(OC(C)=O)C4OC(C)=O)cc3c2=O)cc1` (stereo not given): the Potency entry in [11] and in experiment [12] was “inactive” throughout.
On to `COC(=O)c1cccc(C(=O)OC)c1`, for which the activation in experiment [1] was -4.83%. Also, the molecule was called inactive in experiment [2] and in experiment [6]. For the same molecule, the Potency entry in experiment [5] and in experiment [9] was “inactive” each time.
